Each structure is given as a SMILES string. Results filed as inconclusive are left out. A call without a number means that no potency is given here. Activity calls are given as the source filed them. The call rests on the fitted dose curve; in most records, active means well fitted cell-killing curve with a large enough effect; inconclusive means small, poorly fitted or top-dose-only effect, or effect the other way; inactive means no such curve, though single readings can be large or run the other way.
Potency means the concentration at half of the fitted maximal effect.

The test system of this experiment is SKOV3. In words: Confirmatory qHTS for gynecologic anti-cancer compounds from libraries of approved drugs and bioactive compounds. Further: nearly all actives have a fitted effect of over 55% in size. Conditions: gynecologic cancer cell panel viability, ATPlite luminescence, 48 h; series mostly up to 57.6 µM. Summed up: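 Seeding 1,000 cells per well preceded overnight (16 h) attachment, after which 48 h drug treatment across 57.5 uM–0.977 nM (11 points) was applied. Remaining cellular ATP, detected by ATPlite luminescence, defined IC50.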
On the technique in general: Quantitative high-throughput screening tests each substance at several concentrations.
As to `COc1ccc2c(c1)c(CC(=O)O)c(C)n2C(=O)c1ccc(Cl)cc1`, the Potency result was “inactive”. On to `Cc1cnc(Nc2ccc(OCCN3CCCC3)cc2)nc1Nc1cccc(S(=O)(=O)NC(C)(C)C)c1`, for which the Potency was 10.9 µM (active). As to `Cn1cc(-c2[nH]c3cc(NC(=O)[C@H](N)C4CCCCC4)cc4c3c2C=NNC4=O)cn1`, the Potency was 0.968 µM (active). As for `O=c1[nH]c(=O)n([C@H]2C[C@H](O)[C@@H](CO)O2)cc1Br`, the entry is “inactive”. Regarding `Nc1ccccc1NC(=O)c1ccc(CNc2nccc(-c3cccnc3)n2)cc1`, the Potency is 0.432 µM (active). As for `Cc1cc(Nc2nc(N[C@@H](C)c3ncc(F)cn3)ncc2Cl)n[nH]1`, the entry is “inactive”; as for `O=C(c1ccc(F)c(F)c1Nc1ccc(I)cc1F)N1CC(O)([C@@H]2CCCCN2)C1`, 6.11 µM (active); as for `COc1cccc2c1C(=O)c1c(O)c3c(c(O)c1C2=O)C[C@@](O)(C(=O)CO)C[C@@H]3O[C@H]1C[C@H](N)[C@H](O[C@@H]2CCCCO2)[C@H](C)O1`, 0.685 µM (active).

In the case of `COc1cc2c(Nc3ccc(NC(=O)c4ccccc4)cc3)ncnc2cc1OCCCN1CCOCC1`, the Potency result is “inactive”. As for `CCCCc1oc2ccccc2c1C(=O)c1cc(I)c(OCCN(CC)CC)c(I)c1`, the figure is 70.8 µM (active); as for `NS(=O)(=O)c1ccc(Nc2nc(OCC3CCCCC3)c3[nH]cnc3n2)cc1`, “inactive”.

Consider `Nc1ccccc1NC(=O)c1ccc(CNC(=O)OCc2cccnc2)cc1`, for which the Potency was 2.17 µM (active). Next, `CC(C)(C(=O)NCC(F)(F)C(F)(F)F)C(=O)NC1C(=O)Nc2ccccc2-c2ccccc21` (stereo not drawn): “inactive”; `CCCCN(CCCC)C(=O)CN1C[C@H](c2ccc3c(c2)OCO3)[C@@H](C(=O)O)[C@@H]1c1ccc(OC)cc1`: “inactive”; `CN1CCN(CCOc2cc(OC3CCOCC3)c3c(Nc4c(Cl)ccc5c4OCO5)ncnc3c2)CC1`: “inactive”.

As for `CC[C@@]1(O)C(=O)OCc2c1cc1n(c2=O)Cc2c-1nc1ccccc1c2/C=N/OC(C)(C)C`, the Potency is 0.0432 µM (active). For the molecule `COc1ccc2cc3[n+](cc2c1OC)CCc1cc2c(cc1-3)OCO2`, the Potency entry is “inactive”. As for `COC(C(=O)N1Cc2[nH]nc(NC(=O)c3ccc(N4CCN(C)CC4)cc3)c2C1)c1ccccc1` (stereo not drawn), the entry is “inactive”; as for `CC[C@]1(O)C[C@H]2CN(CCc3c([nH]c4ccccc34)[C@@](C(=O)OC)(c3cc4c(cc3OC)N(C=O)[C@H]3[C@@](O)(C(=O)OC)[C@H](OC(C)=O)[C@]5(CC)C=CCN6CC[C@]43[C@@H]65)C2)C1`, “inactive”. For the molecule `CCn1c(-c2nonc2N)nc2c(C#CC(C)(C)O)ncc(OCC3CCCNC3)c21` (stereo not drawn), the Potency entry was “inactive”. For the molecule `COc1cc2c(Oc3ccc(-c4cnc(Nc5ccc(F)cc5)n(C)c4=O)cc3F)ccnc2cc1OCCCN1CCOCC1`, the Potency entry is “inactive”. Next, `Cc1cnc(Nc2cccc(CN3CCOCC3)c2)nc1Nc1cccc(S(=O)(=O)NC(C)(C)C)c1`: 10.9 µM (active). As for `Oc1cn2c(n1)Nc1ccc(Cl)c(Cl)c1C2`, the entry is “inactive”. As for `COc1ccc(-c2cc3nccn3c(Nc3ncccc3C(N)=O)n2)cc1OC`, the entry is “inactive”. For `Cn1c(=O)c(F)c(Nc2ccc(I)cc2F)c2c(=O)n(CC(O)CO)cnc21` (stereo not drawn), the Potency is 0.485 µM (active).

Take `Cc1cnc(Nc2ccc(CN3CCOCC3)cc2)nc1Nc1cccc(S(=O)(=O)NC(C)(C)C)c1`: the Potency is 4.85 µM (active).

As to `CNC(=O)c1ccccc1Sc1ccc2c(/C=C/c3ccccn3)n[nH]c2c1`, the Potency was 19.3 µM (active). On to `CCc1cccc(CC)c1NC(=O)N1Cc2[nH]nc(NC(=O)c3ccc(N4CCN(C)CC4)cc3)c2C1`, for which the Potency entry was “inactive”. Next, `CC(C)Oc1ccc2c(=O)c(-c3ccccc3)coc2c1`: 21.7 µM (active); `C=CC(=O)Nc1cc2c(Nc3ccc(F)c(Cl)c3)ncnc2cc1OCCCN1CCOCC1`: 24.3 µM (active); `CCCCN(CCCC)CC(O)c1cc(Cl)cc2c1-c1ccc(Cl)cc1/C2=C/c1ccc(Cl)cc1` (stereo not drawn): “inactive”. `Cc1nc(Nc2ncc(C(=O)Nc3c(C)cccc3Cl)s2)cc(N2CCN(CCO)CC2)n1`: the Potency was 21.7 µM (active). For the molecule `OCCNC1CCCc2c1[nH]c1ccc(-c3ccccc3)cc21` (stereo not drawn), the Potency was 30.6 µM (active).

These data come from PubChem BioAssay AID1345085 (National Center for Advancing Translational Sciences (NCATS), 2018).
